Screens as filed in PubChem.
A selection: hits, their analogues and other compounds. The true share with any hit is near 2.4%.
ULK1 primary – human ULK1 kinase inhibition, primary screen. O75385. AlphaScreen Atg13 phosphorylation by ULK1, luminescence. inhibition, % at 5.96 µM. 30,000 compounds, 1.9% hits. AID 1259251; in the data active = inhibition above about 43%;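 also: 0% = median of compound wells and 100% = no enzyme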
ASK1 inh – inhibitors of human ASK1 kinase; Q99683; AlphaScreen MKK6 phosphorylation by ASK1, luminescence; inhibition, % at 7.44 µM; 22,000 compounds, 0.99% hits; in the data active = inhibition above about 35%;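 also: 0% = median of compound wells and 100% = no enzyme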
* marks the source's active call; other numbers are inactive results; / = not tested or not shown.

SMILES | ULK1 primary | ASK1 inh
Fc1cc(N2CCOCC2)ccc1Nc1nccc(-c2cncc(N3CCOCC3)c2)n1 | 30 | 15
Cn1c(-c2ccccc2)cnc1NC(=O)c1cccc([N+](=O)[O-])c1 | 7 | /
CC(=O)Nc1ccc(NC(=O)c2ccc3nc(-c4c(C)nn(C)c4C)sc3c2)cc1 | -12 | 11
CCS(=O)(=O)Nc1ccc(-c2ccnc(Nc3ccc(S(N)(=O)=O)cc3)n2)cc1 | 60* | -8
O=C(OCCO)c1ccccc1O | 0 | /
NC(=O)c1ccccc1Nc1nc(Nc2ccc(N3CCOCC3)cc2F)ncc1Cl | 83* | -81
COc1cc(Nc2ncnc3c2nc(N2CCN(c4ccccn4)CC2)n3C(C)C)cc(OC)c1OC | -4 | 0
NC(=O)c1ccc2[nH]nc(-c3cccc(OCCN4CCCCC4)c3)c2c1 | 61* | 6
c1cc(Nc2nc(NC3CC3)c3ncn(-c4ccsc4)c3n2)ccn1 | -3 | -3
Cc1cccc(NC(=O)Nc2cnn(-c3cccc(C(=O)NOCc4ccccc4)c3)c2)c1 | 2 | -10
NC(C(=O)Nc1ccc(-c2cn[nH]c2)c(Cl)c1)c1ccc(Cl)cc1 (centres undefined) | -10 | 14
NS(=O)(=O)c1ccc(Nc2nccc(NC3CCN(C(=O)c4nc5ccc(F)cc5[nH]4)CC3)n2)cc1 | -22 | -12
CCc1oc2ccccc2c1C(=O)c1ccc(O)cc1 | -8 | /
CC(=O)Nc1ccccc1Nc1cc(Nc2ccc3c(c2)CC(=O)N3)ncc1C(F)(F)F | 82* | -12
O=C1CCCN1CCCNc1nc(Nc2ccccc2)nc2c1ncn2-c1ccccc1 | -2 | 2
N[C@@H](Cc1ccc(-c2cn[nH]c2)cc1)C(=O)NCc1ccccc1 | -8 | -24
Cc1nc(-c2ccncc2)cc(N2CCN(CCO)CC2)n1 | 4 | /
Nc1nc(Nc2ccncn2)nc2c1ncn2Cc1ccc(C(F)(F)F)cc1 | 14 | 5
CC(=O)Nc1ccc(NC(=O)c2cccc(Nc3ccc(N4CCOCC4)cc3)n2)cc1 | 42 | -10
CNC(=O)c1ccccc1Nc1cc(Nc2ccc(N3CCSCC3)cc2OC)ncc1C#N | 86* | 33
NC(=O)c1ccccc1Nc1ccnc(Nc2ccc(N3CCNCC3)cc2)c1 | 48* | 0
COC(CNc1nccc(Nc2ccncn2)n1)c1cccs1 (centres undefined) | 4 | -4
COc1ccc(-c2cccc(C(=O)NCCOc3ccccc3)c2)cc1 | -8 | -11
COc1ccc(-c2nc(NC3CC3)c3ncn(Cc4ccc(C(F)(F)F)cc4)c3n2)cc1 | -63 | -16
CC(=O)c1cccc(-c2nc(NCc3ccccc3)c3[nH]cnc3n2)c1 | -2 | -1
SMILES | ULK1 primary | ASK1 inh
c1ccc(Nc2nc(Nc3ccc4ncccc4c3)nc3nc[nH]c23)cc1 | 24 | -29
O=C(NC1CCN(Cc2ccccc2)CC1)c1cnc(N2CCN(Cc3ccc4c(c3)OCO4)CC2)s1 | -2 | 9
COc1nc(N/N=C/c2cccc3ccccc23)nc(N2CCOCC2)n1 | -8 | /
NC(=O)c1nccnc1Nc1ccnc(Nc2ccc(N3CCOCC3)cc2)c1 | 17 | 9
Cc1cnc(Nc2cccc(N(C)C)c2)nc1NC1CC1 | 46* | 8
c1cncc(CNc2nc(Nc3ccc(N4CCOCC4)cc3)c3ncn(C4CCCCC4)c3n2)c1 | 62* | -22
c1cnc(Nc2nc(Nc3ccc(N4CCOCC4)cc3)c3ncn(C4CCCCC4)c3n2)nc1 | 2 | -2
O=C(NC1CC1)c1cccc(NS(=O)(=O)c2ccc(-c3ncnc4[nH]ccc34)cc2)c1 | 44* | 8
CC(=O)Nc1ccc(Nc2ccnc(Nc3ccncn3)n2)cc1 | 68* | 16
CCN(CC)c1nc(NCCCN2CCCC2=O)nc(NCCN(C(C)C)C(C)C)n1 | 3 | 0
CNC(=O)c1ccccc1Nc1nc(Nc2ccc(N3CCOCC3)c(Cl)c2)ncc1Cl | 58* | -27
c1cc(-n2cnc(N3CCOCC3)n2)ccc1Nc1ncc2ccc(-c3cn[nH]c3)cc2n1 | 74* | 7
CN(C)c1ccc(C(=C2C=CC(=[N+](C)C)C=C2)c2ccc(N(C)C)cc2)cc1 | 80* | /
Cc1cc(NC2CCN(Cc3ccccc3)CC2)nc(Nc2ccncn2)n1 | -3 | -3
Cc1noc(C)c1-c1nc(Nc2ccc(N3CCOCC3)cc2)c2ncn(C3CCCCC3)c2n1 | 50* | 7
O=C(Nc1nc2c(s1)CN(Cc1ccccc1)CC2)C1CCCCC1 | 0 | /
CNC(=O)c1ccccc1Nc1cc(Nc2ccc(N3CCS(=O)(=O)CC3)cc2OC)ncc1C#N | 81* | 5
COc1cccc(CNC(=O)c2c(C)nc3ccc(-c4ccc5nc(C)c(C(=O)NCc6cccc(OC)c6)n5c4)cn23)c1 | 8 | 42*
